For some of these results: Potency and affinity values are given separately.

Our source for the Percent Effect values is ChEMBL document CHEMBL3988442, “University of Dundee, Small-Polar-MMV Screening Library” (2021).

Design in all cases: scale not given: direction of the effect not stated beside the values
Assay [1] has as its target Protein translocase subunit SecA (Escherichia coli (strain K12)) (UniProt P10408). Put plainly: Assay to Identify E. coli SecA ATPase Inhibitors. In kind it is functional. The following applies: 30 µM.
The target in assay [2] is T1, Ubiquitin-activating enzyme e1, putative (Leishmania donovani (strain BPK282A1)) (UniProt E9BSI1).
T1 sequence (whole entry): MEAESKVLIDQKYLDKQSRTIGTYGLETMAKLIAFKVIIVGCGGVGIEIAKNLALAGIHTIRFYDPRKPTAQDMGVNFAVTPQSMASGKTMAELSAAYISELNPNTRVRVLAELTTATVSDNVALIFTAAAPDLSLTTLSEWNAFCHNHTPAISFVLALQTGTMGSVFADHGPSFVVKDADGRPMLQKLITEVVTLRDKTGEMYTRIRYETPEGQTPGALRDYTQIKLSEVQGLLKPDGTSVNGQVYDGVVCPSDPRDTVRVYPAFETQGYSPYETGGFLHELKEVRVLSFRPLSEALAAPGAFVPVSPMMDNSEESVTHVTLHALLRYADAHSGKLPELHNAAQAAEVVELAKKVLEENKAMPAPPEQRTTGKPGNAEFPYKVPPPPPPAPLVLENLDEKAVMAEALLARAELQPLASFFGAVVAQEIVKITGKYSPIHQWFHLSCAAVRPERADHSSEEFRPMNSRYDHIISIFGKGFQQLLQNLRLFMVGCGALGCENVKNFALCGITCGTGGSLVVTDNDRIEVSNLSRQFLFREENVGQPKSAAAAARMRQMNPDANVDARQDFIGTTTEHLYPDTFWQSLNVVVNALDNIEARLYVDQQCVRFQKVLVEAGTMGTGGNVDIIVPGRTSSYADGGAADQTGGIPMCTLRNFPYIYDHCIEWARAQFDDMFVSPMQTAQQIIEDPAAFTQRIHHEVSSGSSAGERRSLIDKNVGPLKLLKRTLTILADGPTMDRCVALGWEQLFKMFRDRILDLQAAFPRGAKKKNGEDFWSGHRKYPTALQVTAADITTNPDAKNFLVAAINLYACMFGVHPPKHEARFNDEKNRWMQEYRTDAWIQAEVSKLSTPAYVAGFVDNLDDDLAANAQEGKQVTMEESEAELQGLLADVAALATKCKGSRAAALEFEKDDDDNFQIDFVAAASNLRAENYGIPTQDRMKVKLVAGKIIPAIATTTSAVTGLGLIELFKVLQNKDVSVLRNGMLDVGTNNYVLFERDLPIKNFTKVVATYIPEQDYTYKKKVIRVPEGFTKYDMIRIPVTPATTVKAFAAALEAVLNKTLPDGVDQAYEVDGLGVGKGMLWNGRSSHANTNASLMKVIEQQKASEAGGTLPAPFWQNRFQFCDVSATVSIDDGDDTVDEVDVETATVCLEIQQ
Description: Leishmania donovani Ubiquitin Activating Enzyme (LdE1). It counts as functional. As to conditions: 30 µM.

In assay [3] the target is AMP-activated protein kinase, AMPK (Homo sapiens) (UniProt P54646+O43741+P54619+Q9UGJ0+Q9Y478+Q13131+Q9UGI9). Put plainly: AMP-dependent Kinase enzyme assay. An in vitro enzyme assay that detects ADP turnover that is directly proportional to AMPK activity. This uses naive AMPK that is activated during the assay with MK-8722. It counts as functional. The following applies: 30 µM.

The target in assay [4] is Sialic acid-binding Ig-like lectin 9 (Homo sapiens) (UniProt Q9Y336). Put plainly: Hs-Siglec9 ALPHAscreen SOP 20170721. As to conditions: 10 µM.
The subject of a further assay is Trypanosoma cruzi. Put plainly: Trypanosoma cruzi phosphomannomutase and mannose-1-phosphate guanylyltransferase assay. It counts as functional. As to conditions: 10 µM.
Assay [5] addresses T2, Arginase-2, mitochondrial (Homo sapiens) (UniProt P78540).
T2 sequence (whole entry): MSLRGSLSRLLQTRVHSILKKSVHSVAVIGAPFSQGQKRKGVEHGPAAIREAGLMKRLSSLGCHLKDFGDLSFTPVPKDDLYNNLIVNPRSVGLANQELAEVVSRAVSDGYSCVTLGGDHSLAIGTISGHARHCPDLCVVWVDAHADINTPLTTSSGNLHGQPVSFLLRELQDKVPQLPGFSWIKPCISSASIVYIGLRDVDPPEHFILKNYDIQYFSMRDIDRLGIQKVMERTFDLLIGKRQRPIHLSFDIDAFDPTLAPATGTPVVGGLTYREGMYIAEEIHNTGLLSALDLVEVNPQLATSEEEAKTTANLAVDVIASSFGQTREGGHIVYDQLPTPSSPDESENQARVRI
Put plainly: in vitro enzyme assay to detect the production of urea directly proportional to the activity of Arginase II. Note: in the data most compounds retested in dose-response had high values. As to conditions: 33.3 µM. It counts as functional.

Assay [6] has as its target T3, Proteasome subunit beta (Trypanosoma cruzi) (UniProt O96673).
T3 sequence (whole entry): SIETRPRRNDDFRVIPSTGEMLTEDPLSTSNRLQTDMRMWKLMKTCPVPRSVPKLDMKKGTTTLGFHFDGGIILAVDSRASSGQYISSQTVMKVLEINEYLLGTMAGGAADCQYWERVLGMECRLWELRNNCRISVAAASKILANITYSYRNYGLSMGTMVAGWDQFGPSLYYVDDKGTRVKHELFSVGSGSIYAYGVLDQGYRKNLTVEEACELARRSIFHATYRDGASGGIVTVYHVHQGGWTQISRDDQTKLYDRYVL
Description: Trypanosoma cruzi proteasome chymotrypsin-like activity (TcProtChymo) assay. Note: in the data most compounds retested in dose-response had high values. It counts as functional. As to conditions: 9.37 µM.

The species entered for another assay is Homo sapiens. Put plainly: To identify inhibition of the IFN signalling (Jak-Stat) pathway via expression of an eGFP reporter gene under the control of an IFN-stimulated response element (ISRE) containing MxA promoter. The following applies: 30 µM. In kind it is functional. In general terms: In a reporter assay the amount or activity of a reporter protein is the signal.

Assay [7] addresses T4, Tyrosyl-tRNA synthetase, putative (Trypanosoma cruzi (strain CL Brener)) (UniProt Q4DSP6).
T4 sequence (whole entry): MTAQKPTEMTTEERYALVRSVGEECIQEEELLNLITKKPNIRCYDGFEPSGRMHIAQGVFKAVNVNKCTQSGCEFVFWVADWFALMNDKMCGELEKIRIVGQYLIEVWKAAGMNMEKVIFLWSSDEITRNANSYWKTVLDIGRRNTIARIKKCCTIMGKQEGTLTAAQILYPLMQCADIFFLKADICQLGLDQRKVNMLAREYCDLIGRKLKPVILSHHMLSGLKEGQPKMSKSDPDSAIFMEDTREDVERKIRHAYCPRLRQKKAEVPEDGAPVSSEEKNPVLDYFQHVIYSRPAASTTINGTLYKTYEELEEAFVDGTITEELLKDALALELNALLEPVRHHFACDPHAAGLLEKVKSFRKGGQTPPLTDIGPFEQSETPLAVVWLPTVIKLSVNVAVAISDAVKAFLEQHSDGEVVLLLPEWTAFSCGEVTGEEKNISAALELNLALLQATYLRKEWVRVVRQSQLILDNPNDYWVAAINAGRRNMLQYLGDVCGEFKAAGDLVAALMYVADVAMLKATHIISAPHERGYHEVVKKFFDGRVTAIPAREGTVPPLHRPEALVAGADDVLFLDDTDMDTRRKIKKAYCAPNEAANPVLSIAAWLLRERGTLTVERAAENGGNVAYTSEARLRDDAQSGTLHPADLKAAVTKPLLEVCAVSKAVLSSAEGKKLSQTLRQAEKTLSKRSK
Put plainly: Trypanosoma cruzi tyrosyl tRNA synthetase (TcYRS) _High Tyrosine SOP. Note: in the data most compounds retested in dose-response had high values. In kind it is functional. As to conditions: 30 µM.

Assay [8] has as its target T4, Tyrosyl-tRNA synthetase, putative (Trypanosoma cruzi (strain CL Brener)). Description: Trypanosoma cruzi tyrosyl tRNA synthetase (TcYRS) SOP. In kind it is functional. As to conditions: 30 µM.
Assay [9] concerns the target Chromo domain-containing protein 1 (Saccharomyces cerevisiae (strain ATCC 204508 / S288c) (Baker's yeast)) (UniProt P32657). Put plainly: ScCHD-1 Enzyme Inhibition Assay. Note: in the data most compounds retested in dose-response had high values. The following applies: 30 µM. It counts as functional.

Sialic acid-binding Ig-like lectin 9 (Homo sapiens), sequence (Q9Y336 whole entry): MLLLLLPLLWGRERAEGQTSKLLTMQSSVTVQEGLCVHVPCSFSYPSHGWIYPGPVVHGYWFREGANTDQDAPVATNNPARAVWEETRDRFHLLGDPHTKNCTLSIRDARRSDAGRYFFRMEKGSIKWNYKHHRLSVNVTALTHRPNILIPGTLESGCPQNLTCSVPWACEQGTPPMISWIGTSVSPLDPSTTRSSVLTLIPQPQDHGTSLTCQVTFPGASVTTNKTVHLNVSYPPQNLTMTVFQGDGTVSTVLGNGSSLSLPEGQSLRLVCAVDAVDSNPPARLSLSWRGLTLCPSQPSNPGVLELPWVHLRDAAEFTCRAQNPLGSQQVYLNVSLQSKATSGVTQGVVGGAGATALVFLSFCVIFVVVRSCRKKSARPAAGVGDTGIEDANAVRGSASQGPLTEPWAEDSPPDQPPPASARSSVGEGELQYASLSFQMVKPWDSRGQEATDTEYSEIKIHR
Chromo domain-containing protein 1 (Saccharomyces cerevisiae (strain ATCC 204508 / S288c) (Baker's yeast)), sequence (P32657 whole entry, the tested form may be a part): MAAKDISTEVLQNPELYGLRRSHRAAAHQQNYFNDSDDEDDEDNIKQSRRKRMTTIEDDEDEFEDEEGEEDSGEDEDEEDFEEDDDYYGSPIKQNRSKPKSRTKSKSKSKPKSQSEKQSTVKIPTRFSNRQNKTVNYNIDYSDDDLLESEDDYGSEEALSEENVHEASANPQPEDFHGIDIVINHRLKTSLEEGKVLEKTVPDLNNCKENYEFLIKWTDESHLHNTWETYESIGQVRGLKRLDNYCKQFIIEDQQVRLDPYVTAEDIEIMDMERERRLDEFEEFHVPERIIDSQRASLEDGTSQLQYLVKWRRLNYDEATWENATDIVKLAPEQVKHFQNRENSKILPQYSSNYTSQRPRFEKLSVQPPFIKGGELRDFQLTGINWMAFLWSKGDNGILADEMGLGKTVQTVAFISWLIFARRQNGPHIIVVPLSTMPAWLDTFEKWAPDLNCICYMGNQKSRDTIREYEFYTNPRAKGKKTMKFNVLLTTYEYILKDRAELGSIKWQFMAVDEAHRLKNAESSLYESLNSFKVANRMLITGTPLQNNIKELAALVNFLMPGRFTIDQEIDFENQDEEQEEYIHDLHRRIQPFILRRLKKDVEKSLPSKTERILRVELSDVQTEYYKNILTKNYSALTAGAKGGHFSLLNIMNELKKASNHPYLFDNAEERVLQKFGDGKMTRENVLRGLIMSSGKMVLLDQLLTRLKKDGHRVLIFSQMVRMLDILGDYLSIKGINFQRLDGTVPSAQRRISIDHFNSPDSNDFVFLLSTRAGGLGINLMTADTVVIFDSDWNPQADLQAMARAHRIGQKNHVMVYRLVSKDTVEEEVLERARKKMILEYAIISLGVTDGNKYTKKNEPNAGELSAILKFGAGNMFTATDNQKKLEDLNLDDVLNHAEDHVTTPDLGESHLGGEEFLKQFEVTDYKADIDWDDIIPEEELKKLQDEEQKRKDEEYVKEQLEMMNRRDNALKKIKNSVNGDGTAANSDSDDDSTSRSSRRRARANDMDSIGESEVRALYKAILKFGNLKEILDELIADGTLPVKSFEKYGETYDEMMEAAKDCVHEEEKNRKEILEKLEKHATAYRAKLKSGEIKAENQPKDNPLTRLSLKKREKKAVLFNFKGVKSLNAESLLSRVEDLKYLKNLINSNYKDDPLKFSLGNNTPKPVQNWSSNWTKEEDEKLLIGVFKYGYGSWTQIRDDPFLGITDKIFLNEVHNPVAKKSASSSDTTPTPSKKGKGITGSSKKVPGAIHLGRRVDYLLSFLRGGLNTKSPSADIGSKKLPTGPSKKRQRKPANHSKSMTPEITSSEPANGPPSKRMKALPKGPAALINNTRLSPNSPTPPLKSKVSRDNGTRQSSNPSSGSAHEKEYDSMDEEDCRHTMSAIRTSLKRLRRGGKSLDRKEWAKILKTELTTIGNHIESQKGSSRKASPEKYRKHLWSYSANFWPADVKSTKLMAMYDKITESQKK
Protein translocase subunit SecA (Escherichia coli (strain K12)), sequence (P10408 whole entry): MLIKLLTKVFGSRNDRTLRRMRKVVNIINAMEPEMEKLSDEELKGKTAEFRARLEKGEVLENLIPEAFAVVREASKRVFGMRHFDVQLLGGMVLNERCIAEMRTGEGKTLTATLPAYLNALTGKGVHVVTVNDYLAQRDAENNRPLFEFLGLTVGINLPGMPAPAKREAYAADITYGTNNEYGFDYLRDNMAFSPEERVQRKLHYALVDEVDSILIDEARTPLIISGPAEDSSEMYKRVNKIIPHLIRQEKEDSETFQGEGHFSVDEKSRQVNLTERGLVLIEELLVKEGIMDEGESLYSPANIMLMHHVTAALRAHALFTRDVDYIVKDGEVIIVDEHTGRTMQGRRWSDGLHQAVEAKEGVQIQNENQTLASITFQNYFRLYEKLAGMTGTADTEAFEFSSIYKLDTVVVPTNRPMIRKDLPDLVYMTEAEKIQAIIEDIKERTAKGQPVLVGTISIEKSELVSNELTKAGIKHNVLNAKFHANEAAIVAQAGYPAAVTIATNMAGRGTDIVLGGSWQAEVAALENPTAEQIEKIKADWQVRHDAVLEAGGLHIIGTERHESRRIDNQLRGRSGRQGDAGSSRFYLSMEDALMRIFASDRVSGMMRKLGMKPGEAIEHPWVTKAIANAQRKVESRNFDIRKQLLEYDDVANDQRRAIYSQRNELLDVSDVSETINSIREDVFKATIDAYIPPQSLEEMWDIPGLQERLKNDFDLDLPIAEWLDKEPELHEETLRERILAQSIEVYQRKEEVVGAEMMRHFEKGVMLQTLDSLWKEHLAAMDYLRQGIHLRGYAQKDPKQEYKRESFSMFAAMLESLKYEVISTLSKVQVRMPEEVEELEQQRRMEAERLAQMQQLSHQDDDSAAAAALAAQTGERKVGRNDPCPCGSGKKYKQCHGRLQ

Consider `Cn1cc(CN2CC3(CCN(C(=O)c4ccoc4)C3)C2)cn1`, for which the Percent Effect was -1.29% in assay [1]; -2.74% in [2]; 4.12% in [3]; -0.00343% in assay [4]; -3.77% in the assay with Trypanosoma cruzi; -1.6% in assay [5]. Further, the Percent Effect is 10.2% in [6]; 15.8% in the assay listed under Homo sapiens; -1.04% in assay [7]; -1.24% in assay [8]; -6.08% in assay [9].

On to `CCCc1cc(C(=O)N(C)Cc2cnc3ccccc3n2)n(C)n1`, for which the Percent Effect in [1] was -7.11%; in assay [2], 5.2%; in assay [3], 2.82%; in assay [4] it was 6.76%; with Trypanosoma cruzi, 2.06%; in [5] it was 11%. Besides, the Percent Effect in assay [6] was 8.82%; in the assay listed under Homo sapiens, 7.96%; in assay [7], 7.53%; in [8], 11.1%; in assay [9], 2.1%.

With `COc1ccc(C(=O)N2CCCCC2Cn2cccn2)c(F)c1` (stereo unspecified), the Percent Effect in assay [1] was -1.68%; in [2] it was 15.6%; in assay [3] it was 2.24%; in assay [4], 6.84%; in the assay with Trypanosoma cruzi, 1.5%; in [5], -1.42%. The Percent Effect in [6] was 13.7%; in the assay listed under Homo sapiens, -14.3%; in assay [7], 6.8%; in assay [8] it was 14.6%; in assay [9], -9.15%.

As for `C1CC1c1nsc(N2CCN(C3CC3)CC2)n1`, the Percent Effect in assay [1] was -5.35%; in assay [2], 13.7%; in assay [3], 2.89%; in [4], 8.66%; in the assay on Trypanosoma cruzi, 5.49%; in [5], 13.2%. In addition, the Percent Effect in [6] was 13.3%; in the assay filed under Homo sapiens, 12.3%; in [7], 6.45%; in assay [8], 15%; in assay [9], -6.12%.

For `O=C(c1cscn1)N1C[C@@H]2C[C@@H](c3nnc(C4CC4)o3)O[C@@H]2C1`, the Percent Effect was 1.55% in assay [1]; 7.79% in assay [2]; 2.51% in [3]; -3.79% in assay [4]; -10.2% in the assay on Trypanosoma cruzi; 22.6% in [5]. In addition, the Percent Effect in assay [6] was 10.4%; in the assay filed under Homo sapiens, 7.19%; in [7], -1.06%; in [8] it was 6.41%; in assay [9] it was -7.72%.

As for `O=C(CSc1nc2c(cnn2CCO)c(=O)[nH]1)N1CCCCCC1`, the Percent Effect in assay [1] is 1.99%; in assay [2], 8.22%; in assay [3], -8.26%; in assay [4], 4.22%; in the assay with Trypanosoma cruzi, -3.33%; in assay [5], 3.18%. Further, the Percent Effect in assay [6] is 11.4%; in the assay filed under Homo sapiens it was 14.3%; in assay [7], 4.3%; in assay [8], 10%; in [9] it was -2.48%.

As to `COc1c(CNCCNC(=O)c2ccc(C)cc2)c(C)nn1C`, the Percent Effect in [1] was -5.75%; in assay [2], 13.5%; in assay [3], -5.83%; in assay [4], 19.1%; with Trypanosoma cruzi, 6.96%; in assay [5], -2.4%. In addition, the Percent Effect in assay [6] was 5.57%; in the assay filed under Homo sapiens it was -9.3%; in assay [7], 7.92%; in assay [8], 28.1%; in assay [9], -7.35%.

With `Cn1c(Cn2ccnc2)nnc1C1CCN(Cc2cccnc2N)CC1`, the Percent Effect in [1] is -2.31%; in assay [2], -9.72%; in assay [3], 1.79%; in assay [4], -9.15%; in the assay on Trypanosoma cruzi it was -2.62%; in [5] it was 3.53%. Besides, the Percent Effect in assay [6] was 9.12%; in the assay listed under Homo sapiens, -8.94%; in assay [7], 2.1%; in [8] it was 2.56%; in assay [9], -3.65%.

`NS(=O)(=O)N1CCc2ccc(NC(=O)Cc3ccc(F)cc3)cc21`: the Percent Effect is -2.62% in [1]; 2.74% in [2]; -2.62% in assay [3]; 3.78% in [4]; 4.31% in the assay on Trypanosoma cruzi; -39.1% in assay [5]. Besides, the Percent Effect is 6.92% in assay [6]; 20.9% in the assay listed under Homo sapiens; -3.23% in assay [7]; 2.5% in [8]; -1.74% in assay [9].

For the compound `O=C(NCCNc1cnccn1)C1CCN(C(=O)N2CCCC2)CC1`, the Percent Effect in [1] is -3.3%; in [2] it was 19%; in assay [3], -1.9%; in assay [4], -1.57%; in the assay with Trypanosoma cruzi it was -2.36%; in [5], -5.81%. Besides, the Percent Effect is 15.6% in assay [6]; 8.62% in the assay listed under Homo sapiens; -3.12% in [7]; 17.7% in assay [8]; -23.5% in [9].

Regarding `COCCN1C(=O)CO[C@H]2CN(Cc3c[nH]nc3-c3ccccc3)C[C@@H]21`, the Percent Effect in [1] is -5.09%; in assay [2], 12.2%; in assay [3], 8.07%; in [4], 9.93%; in the assay on Trypanosoma cruzi, 2.77%; in assay [5], -5.8%. Moreover, the Percent Effect was 2.34% in assay [6]; 19.6% in the assay filed under Homo sapiens; 2.15% in [7]; 6.49% in [8]; -22.8% in [9].
